PLK1 PBD block: blocks phosphopeptide binding to human PLK1 polo-box domain | Plk1 PBD binding of FITC phosphopeptide, fluorescence polarization | Potency, µM, most hits filed as inhibitors | 360,000 tested, 2.8% active; also: series mostly up to about 57 µM; nearly all actives have a fitted effect of over 65% in size
Sfp PPTase inh: inhibitors of Bacillus subtilis Sfp phosphopantetheinyl transferase. Biochemical Sfp PPTase activity, qHTS. Q9F4F7. 310,000 tested, 3.5% active. Potency, µM, most hits filed as inhibitors;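 also: the enzyme is Sfp with the accession as filed and its product quenches rhodamine fluorescence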
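After 15 min at room temperature with compound, 15 nM Sfp received 5 uM rhodamine-CoA plus 12.5 uM BHQ-2-ybbR (50 mM Hepes pH 7.6, 10 mM MgCl2). Rate came from the fluorescence difference over 30 min, ex 525/em 598 nm.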
G9a block: blocks human histone lysine methyltransferase G9a. G9a H3K9 monomethylation, AlphaScreen, 2 h. Potency, µM (highest dose often 102 µM), actives largely listed as inhibitors. 350,000 tested, 8.8% active; also: nearly all actives have a fitted effect of over 75% in size
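Enzyme 20 nM + cpd, 15 min RT; add b-H3K9 pep 500 nM / SAM 20 uM; 2 h RT; anti-H3K9me1 Ab 0.5 ug/mL + SA donor / anti-rabbit acceptor beads 20 ug/mL each, 10 min; AlphaScreen read.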
JMJD2A Tudor: inhibitors of human JMJD2A Tudor domain; O75164; AlphaScreen JMJD2A-Tudor / H3K4me3 peptide binding; Potency, µM (top dose mostly 114 µM), actives largely listed as inhibitors; 390,000 tested, 4.4% active; AID 504339; also: nearly all actives have a fitted effect of over 50% in size
Target sequence (O75164 whole entry, looked up, the tested form may be a part): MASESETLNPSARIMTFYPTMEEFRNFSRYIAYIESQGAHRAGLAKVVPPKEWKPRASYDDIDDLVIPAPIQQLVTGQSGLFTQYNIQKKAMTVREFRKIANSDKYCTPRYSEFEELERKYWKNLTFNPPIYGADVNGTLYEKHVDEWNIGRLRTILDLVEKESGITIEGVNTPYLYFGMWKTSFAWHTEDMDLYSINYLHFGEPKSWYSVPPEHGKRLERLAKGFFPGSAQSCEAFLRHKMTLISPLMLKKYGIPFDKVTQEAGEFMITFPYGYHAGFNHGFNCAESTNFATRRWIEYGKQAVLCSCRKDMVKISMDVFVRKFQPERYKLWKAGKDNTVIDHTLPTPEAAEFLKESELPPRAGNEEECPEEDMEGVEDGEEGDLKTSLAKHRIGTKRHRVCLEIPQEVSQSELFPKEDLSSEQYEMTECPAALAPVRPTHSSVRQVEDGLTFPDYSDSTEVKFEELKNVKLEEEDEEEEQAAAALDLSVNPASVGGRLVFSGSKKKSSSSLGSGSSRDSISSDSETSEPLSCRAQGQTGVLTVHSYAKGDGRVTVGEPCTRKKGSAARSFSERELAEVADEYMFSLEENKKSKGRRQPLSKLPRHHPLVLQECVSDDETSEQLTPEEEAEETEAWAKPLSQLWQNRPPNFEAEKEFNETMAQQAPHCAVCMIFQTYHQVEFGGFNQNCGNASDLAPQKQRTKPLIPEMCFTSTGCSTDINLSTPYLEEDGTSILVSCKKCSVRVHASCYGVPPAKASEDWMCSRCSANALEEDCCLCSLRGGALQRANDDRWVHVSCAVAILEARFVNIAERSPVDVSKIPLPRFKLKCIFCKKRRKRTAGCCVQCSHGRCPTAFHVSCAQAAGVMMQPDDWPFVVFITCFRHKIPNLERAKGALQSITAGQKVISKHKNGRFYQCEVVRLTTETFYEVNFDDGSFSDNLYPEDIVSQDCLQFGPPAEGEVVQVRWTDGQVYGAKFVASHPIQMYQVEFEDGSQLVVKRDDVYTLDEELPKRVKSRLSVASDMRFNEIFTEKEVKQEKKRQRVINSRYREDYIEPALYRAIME
BAZ2B inh: inhibitors of human BAZ2B bromodomain; AID 504333; AlphaScreen BAZ2B-H3K14Ac peptide displacement; Potency, µM (top dose mostly 114 µM), hits mostly inhibitors; 360,000 tested, 4.4% active; also: nearly all actives have a fitted effect of over 60% in size
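AlphaScreen luminescence quantifies BAZ2B engagement of H3K14Ac peptide; the protein and biotinylated peptide are both at 50 nM final, buffer PBS pH 7.4 with 0.01% Tween-20, all steps at room temperature.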
HP1b binding inh: blocks HP1-beta chromodomain binding to methylated histone tails. P83916. AlphaScreen HP1-beta / biotin-H3K9me3 peptide binding. Potency, µM (series often up to 114 µM), hits mostly inhibitors. 390,000 tested, 0.56% active; also: nearly all actives have a fitted effect of over 70% in size
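AlphaScreen: HP1-beta (50 nM) preformed 30 min with biotin-H3(1-18)K9me3 peptide (50 nM) in PBS pH 7.4, 0.01% Tween-20. Compound added for 30 min at RT, then streptavidin donor/nickel chelate acceptor beads (10 ug/mL) for 30 min.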
Numbers stand for hits; n = inactive; u = inconclusive; x = not tested or not shown; ! = not active in a repeat; [ ] = another dose, or the depositor's remark. Rows were chosen to be rich in hits. Some 12% of all compounds tested hit in one or more screens of this group. Calls follow the shape of the dose curve; as a rule, active = well fitted curve in the direction sought with a large enough effect; inconclusive = small, poorly fitted or top-dose-only effect, or another doubt; inactive = no such curve, though single readings can be large; an effect the other way counts as inactive or inconclusive.

SMILES	PLK1 PBD block	Sfp PPTase inh	G9a block	JMJD2A Tudor	BAZ2B inh	HP1b binding inh
CCOC(=O)C1OC1C(=O)N[C@@H](CC(C)C)C(=O)NCCC(C)C (stereo not given in full)	x	n	x	x	x	x
COCCn1c(=O)c(C)nc2cnc(N3CCN(C)CC3)nc21	x	n	n[0.501 µM]	x	x	x
CCOC(=O)NC(NC(=S)Nc1ccc(OC)cc1)C(Cl)(Cl)Cl (stereo not given)	n	n	6.3µM	n	n	n
CCCNC(=S)NCCN1CCCCC1	n	u	8.9µM	40µM	u	n
Cc1ccc(-c2cc(-c3ccco3)c(C#N)c(=O)[nH]2)cc1	n	u	n	79µM	50µM	n
CC1CCN(S(=O)(=O)c2ccc(C(=O)Nc3nnc(C4=COCCO4)o3)cc2)CC1	n	n	u	n	u	n
COCCN(C(=S)Nc1c(C)cccc1C)C(C)c1ccco1 (stereo not given)	n	n	n[12.7 µM]	n	n	n
COc1ccc(N2CCN(C3CCCN(C(=O)CSC)C3)CC2)cc1 (stereo not given)	n	n	n	n	n	n
CCCC(=O)N(C1CC(C)C(C#N)(C#N)C1(C#N)C#N)N(C)C (stereo not given)	6µM	1.8µM	7.1µM	n	n	n
Cc1ccc(OCC(=O)Nc2ccc3c(c2)C(=O)NC3=O)cc1	n	n	x	u	n	n
O=C(CN1CCN(Cc2cccc(F)c2)CC1)Nc1ccccc1F	n	n	n	n	n	n
COc1ccc(CCNC(=O)c2cc3c(=O)n4cccc(C)c4nc3s2)cc1OC	n	n	28µM	n	n	n
COc1cc(C(=O)NC(=S)Nc2ccc3c(c2)C(=O)N(C)C3=O)cc(OC)c1OC	n	n	45µM	u	n	n
O=c1ccccn1CCOc1ccc(Cl)cc1	n	n	x	n	n	n
CCOc1ccc(-c2nc(C)c(C(C)=O)n2O)cc1	n	18µM	u	n	n	n
COc1cc(OC)cc(C(=O)N2CCCC(Nc3ccc(F)cc3)C2)c1 (stereo not given)	n	n	x	n	n	n
COC(=O)CCc1c(C)[nH]c(=S)[nH]c1=O	n	89.1µM	u	n	n	n
O=C(N/N=C/C=C\c1ccccc1[N+](=O)[O-])c1ccco1	n	n	u	n	n	n
CCN(C(=O)COc1cccc2cccnc12)C1CCS(=O)(=O)C1 (stereo not given)	n	n	u	n	50µM	n
O=C(O)CCC(=O)NNC(=O)COc1cccc(Cl)c1	n	n	n	n	n	n
CCCCNC(=O)c1nn(C)c2c1CSc1ccccc1-2	x	x	16µM	u	u	n
O=C1[C@H]2O[C@@H]2[C@@H](O)[C@H]2[C@H]1CCn1c(=O)n(Cc3cc4c(cc3Cl)OCO4)c(=O)n12	x	n	x	x	x	x
CN(Cc1ccco1)c1cc(-c2ccc3c(c2)OCO3)ncn1	x	n	n[0.501 µM]	x	x	x
COc1ccccc1C(=O)CN1C(=O)NC2(CCc3ccccc32)C1=O (stereo not given)	n	x	50.1µM	n	n	n
CCCCn1c(SCc2ccc(Cl)cc2)nc2c1c(=O)[nH]c(=O)n2C	21µM	u	u	u	n	n
SMILES	PLK1 PBD block	Sfp PPTase inh	G9a block	JMJD2A Tudor	BAZ2B inh	HP1b binding inh
CN1/C(=C\C(=O)COC(=O)c2nccnc2N)C(C)(C)c2ccccc21	n	x	n[0.501 µM]	n	n	n
Cc1ccc(C(=O)NC(=S)NCc2ccco2)cc1	u	n	45µM	u	u	n
CC(=O)Oc1ccc2c(=O)c(-c3ccccc3)coc2c1	n	n	n	n	n	n
Cc1ccc(N2CCCCn3c2nc2c3c(=O)n(CC(=O)O)c(=O)n2C)cc1	n	n	n	n	n	n
COc1ccc(N2CCN(C(=O)CCc3c[nH]c4ccccc34)CC2)cc1	n	n	56µM	n[11.4 µM]	u	n
COc1ccccc1CNS(=O)(=O)c1ccc(-c2cnc(C3CC3)o2)cc1	n	n	n	n	89µM!	n
Cc1ccc(/C=N/n2c(COc3ccccc3)n[nH]c2=S)cc1	21.2µM	u	8.91µM	u	n	n
COCc1cc(=O)[nH]c(=S)[nH]1	n	13µM	4.5µM	13µM	n	n
CCOC(=O)c1[nH]c2c(c1Cc1ccccc1OC)C(=O)CC(c1ccc(OC)cc1)C2 (stereo not given)	x	x	n	n	n	n
O=C1N(Cc2cccc(Cl)c2)C[C@@H]2C[C@@H](c3cccc4ncccc34)N3CCC[C@@]123	n	n	n	n	n	n
Cc1ccc(-c2n[nH]c(=S)n2/N=C\c2ccco2)cc1	n	u	0.89µM	25µM	n	n
O=C(O)CC(O)CC(O)/C=C/c1c(C2CC2)nc2ccccc2c1-c1ccc(F)cc1 (stereo not given)	x	n	n	x	x	x
COC(=O)c1cccc(NC(=S)Nc2cc(Cl)ccc2OC)c1	u	20µM	x	n	n	u
CCNc1nc(NCC)nc(C(=O)OCCO)n1	n	n	39.8µM	35.5µM	25.1µM	n
Nc1ncn(C2O[C@H](CO)[C@@H](O)[C@H]2O)c(=O)n1 (stereo not given in full)	x	x	n	x	n	x
CC1=C(C(=O)N2CCOCC2)CC(CC(=O)NCc2cccc3ccccc23)C(=O)N1Cc1ccc(C(C)(C)C)cc1 (stereo not given)	n	x	x	x	x	x
O=C1OC(c2ccco2)=N/C1=C\c1ccc(-c2cccc(C(F)(F)F)c2)o1	n	n	u	n	u	n
CCN(CC)CCNC(=O)C(=O)NCC(c1ccc2c(c1)OCO2)N1CCOCC1 (stereo not given)	x	x	n	n	n	n
Cc1c2ccccc2cc(Cc2ccccc2)[n+]1C	n	n	28.2µM	n	n	n
CCOC(=O)NC(=S)Nc1ccc(OC)cc1	n	n	n	n	n	n
O=C(CSc1nc2ccccc2nc1Cc1ccccc1F)Nc1cccc(C(F)(F)F)c1	x	x	n	n	n	n
O=C(Nc1nnc(C2=COCCO2)o1)c1ccc(S(=O)(=O)N2CCCC2)cc1	n	n	u	50µM	x	n
CCOC(=O)C1CCN(CC(C)(C)NS(=O)(=O)c2ccccc2)CC1	n	n	u	1.8µM	n	79µM
O=C(O)c1ccc(N=Nc2c(O)ccc3ncccc23)cc1	n	n	10µM	7.94µM	1.58µM	u
COc1ccccc1NS(=O)(=O)c1cc(NC(=O)Nc2ccccc2)ccc1N1CCCCC1	u	u	10µM	n	n	u
O=C(Nc1ccc(-c2cn3c(n2)SCC3)cc1)c1ccco1	u	n	28.2µM	n	n	n
O=C(O)C1Cc2ccccc2CN1S(=O)(=O)/C=C/c1ccccc1 (stereo not given)	n	n	14µM	n	79µM	n
COc1ccc(CCn2c(NN=C(C)C)nc3c2c(=O)[nH]c(=O)n3C)cc1	n	56µM	n	n	u	n

Assay outcomes: PubChem BioAssay, National Center for Advancing Translational Sciences (NCATS)
